# Records with an inconclusive call do not appear. The source made the active and inactive calls. The call rests on the fitted dose curve; in most records, active means well fitted inhibition curve with a large enough effect in the repeat runs; inconclusive means weak or mixed curves; inactive means no such curve, though single readings can be large or run the other way.
# Biological target: Cytochrome P450 2C9 (Homo sapiens) (UniProt P11712)
# Test: Cytochrome P450 family 2 subfamily C member 9 (CYP2C9) small molecule antagonists: luciferase biochemical (cell-free) qHTS assay (AID 1645842); further: nearly all actives have a fitted effect of over 55% in size
# Settings: P450-Glo CYP2C9 enzyme assay, luciferin luminescence; series mostly up to 57.4 µM; activity change, negative = inhibition: at the top concentration
# Procedure: National Center for Advancing Translational Sciences [NCATS] Assay Overview: Cytochrome P450 (CYP) enzymes are membrane-bound hemeproteins that play a key role in metabolism of drugs and xenobiotics. Assaying the effect of chemicals on CYP isozymes is useful to minimize the adverse drug reactions and toxicities in drug development process. Chemical compounds were tested for their effect on CYP enzyme activities by using P450-Glo (TM) screening systems (Promega Corporation, Madison, WI). These systems provide a luminescent method containing proluciferin substrates and are converted to luciferin products by CYP isozymes. The luciferin products formed are detected with a luciferin detection reagent, and the amount of light produced is proportional to CYP activity. P450-Glo (TM) CYP2C9 screening system (Catalog. No. V9790) was used to detect the compounds that interfere in CYP2C9 activity.
# Assay Protocol Summary: Two ul of enzyme-substrate mix supplemented with 0.4% Bovine Serum Albumin was dispensed into medium binding white/solid 1536-well plates (Greiner Bio-One North America Inc., Monroe, NC) using a Flying Reagent Dispenser (FRD, Aurora Discovery, San Diego, CA). […] The assay plates were incubated at room temperature for 10 min. Then 2 ul of NADPH regeneration solution was added to each well of the assay plates using an FRD and incubated at 37C for 1 h. The reaction was stopped by adding 4 ul of detection reagent using an FRD and after 20 min incubation at room temperature, the luminescence signal was measured using a ViewLux plate reader (Perkin Elmer, Shelton, CT). Data were expressed as relative luminescence units.
# On the % scale 0 is the no-effect control and ±100 the full control effect; potency means the concentration at half of the fitted maximal effect.
# Chain of Cytochrome P450 2C9 (Homo sapiens) (P11712 whole entry, looked up): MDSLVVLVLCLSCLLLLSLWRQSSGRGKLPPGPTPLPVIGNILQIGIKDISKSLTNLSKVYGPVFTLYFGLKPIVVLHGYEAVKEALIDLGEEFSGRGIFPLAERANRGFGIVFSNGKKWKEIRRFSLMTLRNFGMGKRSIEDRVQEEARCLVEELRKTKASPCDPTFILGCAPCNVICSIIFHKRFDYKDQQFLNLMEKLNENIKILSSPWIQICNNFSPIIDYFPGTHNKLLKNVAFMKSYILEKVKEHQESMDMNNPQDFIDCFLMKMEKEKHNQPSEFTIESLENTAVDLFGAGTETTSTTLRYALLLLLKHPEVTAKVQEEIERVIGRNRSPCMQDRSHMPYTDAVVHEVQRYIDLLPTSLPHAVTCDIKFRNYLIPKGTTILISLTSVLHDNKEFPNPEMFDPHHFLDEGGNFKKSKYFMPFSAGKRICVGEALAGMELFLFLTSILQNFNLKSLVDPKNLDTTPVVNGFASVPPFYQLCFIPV
Compound,Potency,"activity change, negative = inhibition"
CS(=O)(=O)c1ccc(C(=O)C2C(=O)CCCC2=O)c([N+](=O)[O-])c1,26.4 µM (active),
CCCCCCCCCCCCCCCC[N+](C)(C)C,,-25.2% (inactive)
CCCN(CCC)c1c([N+](=O)[O-])cc(S(N)(=O)=O)cc1[N+](=O)[O-],3.77 µM (active),
CC1(C)CC/C(=C/c2ccc(Cl)cc2)C1(O)Cn1cncn1 (stereo not given),0.611 µM (active),
O=C(Nc1ccncc1)C(=O)c1cn(Cc2ccc(Cl)cc2)c2ccccc12,0.301 µM (active),
O=S(=O)(O)C(F)(F)C(F)(F)C(F)(F)C(F)(F)C(F)(F)C(F)(F)C(F)(F)C(F)(F)F,0.564 µM (active),
CN[C@@H](C)[C@H](O)c1ccccc1,,14.3% (inactive)
C=CC(=O)NCNC(=O)C=C,,9.13% [at 115 µM] (inactive)
O=C(Nc1ccccc1-c1ccc(Cl)cc1)c1cccnc1Cl,,6.38% [at 115 µM] (inactive)
O=[N+]([O-])c1c2ccccc2cc2ccccc12,10.8 µM (active),
CC(=O)Nc1ccc(OC[C@](C)(O)C(=O)Nc2ccc([N+](=O)[O-])c(C(F)(F)F)c2)cc1,9.52 µM (active),
CCOC(=O)Nc1ccc(NCc2ccc(F)cc2)cc1N,9.52 µM (active),
CCO/N=C(\CC)C1=C(O)CC(c2c(C)cc(C)cc2C)CC1=O (stereo not given),4.48 µM (active),
O=[N+]([O-])/N=C1\NCCN1Cc1ccc(Cl)nc1,,2.93% (inactive)
CC(C)(C)NC[C@H](O)c1ccc(O)cc1Cl,,-5.75% (inactive)
CC[N+]1(CCOC(=O)C(O)(c2ccccc2)c2ccccc2)CCCCC1,,8.27% (inactive)
C1CCC(NC2CCCCC2)CC1,,1.65% (inactive)
CCCCCCCCCC(CC)c1ccc(S(=O)(=O)O)cc1 (stereo not given),7.74 µM (active),
CCN1CCN(C(=O)Cc2ccc(Nc3ncc(F)c(Nc4ccc(C(=O)Nc5ccccc5Cl)cc4)n3)cc2)CC1,1.9 µM (active),
Oc1ccc2c3c1O[C@H]1[C@@H](O)C=C[C@H]4[C@@H](C2)NCC[C@@]341,,12.2% [at 115 µM] (inactive)

Compound,Potency,"activity change, negative = inhibition"
O=C(Oc1ccc([N+](=O)[O-])cc1)N1CCN(Cc2cccc(Oc3ccccc3)c2)CC1,19 µM (active),
CSCC[C@@H](NC(=O)[C@@H](Cc1ccccc1)NC(=O)CNC(=O)CNC(=O)[C@@H](N)Cc1ccc(O)cc1)C(=O)O,,-15.5% (inactive)
Nc1ccc([N+](=O)[O-])cc1,,4.15% [at 115 µM] (inactive)
Nc1c(Cl)c(Cl)c(Cl)c(Cl)c1Cl,,47.4% [at 115 µM] (inactive)
CC(C)(C)C(O)C(Oc1ccc(Cl)cc1)n1cncn1 (stereo not given),21.2 µM (active),
CC(C)NCC(O)c1ccc([N+](=O)[O-])cc1 (stereo not given),,-0.343% (inactive)
Cc1c(C(=O)Nc2cccc(C(F)(F)F)c2)cc(-c2ccccc2)n1CCCN1CCOCC1,4.77 µM (active),
C=CCC1=C(C)C(OC(=O)C2C(C=C(C)C)C2(C)C)CC1=O (stereo not given),5.02 µM (active),
O=C(O)COc1nc(Cl)c(Cl)cc1Cl,,3.41% [at 115 µM] (inactive)
CC(C)Oc1cccc(NC(=O)c2ccccc2C(F)(F)F)c1,5.97 µM (active),
O=S(=O)(O)C(F)(F)C(F)(F)C(F)(F)C(F)(F)F,18.9 µM (active),
CN(C)[C@@H]1C(=O)C(C(N)=O)=C(O)[C@@]2(O)C(=O)C3=C(O)c4c(O)cccc4[C@@](C)(O)[C@H]3[C@H](O)[C@@H]12,,4.43% (inactive)
Cc1cc(O)ccc1Cl,,25.8% (inactive)
CC(=O)[O][Hg][c]1ccccc1,2.45 µM (active),
Cc1ccc(Cl)c(O)c1,,12.7% (inactive)
Fc1cc(Br)ccc1CBr,,17.1% (inactive)
C[C@]12COC(=O)C[C@@H]1CC[C@@H]1[C@H]2CC[C@@]2(C)[C@H]1CC[C@]2(C)O,,0.609% (inactive)
c1cc2ccc3cccc4ccc(c1)c2c34,,7.64% [at 115 µM] (inactive)
Nc1ccc(Cl)cc1N,23.3 µM (active),
CC1(N2CCC(n3c([C@@H]4CCCNC4)nc4ccccc43)CC2)CCCCCCC1,,13.6% (inactive)

# Source: PubChem BioAssay (NCATS)
